The list is not random: actives were taken first. Their share in the collection is about 4.3%.
PfHsp40 yeast – restores yeast growth despite PfHsp40 toxicity; S. cerevisiae expressing PfHsp40, growth rescue, ATP luminescence; growth rescue, % at 12.5 µM; 340,000 compounds, 0.68% hits; in the data active means growth rescue above about 28%, passing the limit was not always enough; inconclusive means no clear call, values can overlap the other calls;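 further: yeast W303a lacking pdr1 and pdr3 grown in galactose medium; growth measured after three days at 30 °C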
MazF activator – activators of E. coli MazEF toxin-antitoxin RNase. P0AE70. activation, % at 20 µM. AID 504720. 350,000 compounds, 0.32% hits. FAM/BHQ RNA-DNA oligo cleavage fluorescence, 5 h; in the data active means activation above about 50%
Target sequence (P0AE70 whole entry, looked up): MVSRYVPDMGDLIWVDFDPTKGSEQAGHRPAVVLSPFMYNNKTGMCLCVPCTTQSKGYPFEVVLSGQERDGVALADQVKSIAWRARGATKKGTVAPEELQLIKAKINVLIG
Autofluor counter – flagged as autofluorescent in microsphere protease counterscreen; compound autofluorescence counterscreen, microsphere flow cytometry; active compounds read high; fluorescence intensity (concentration not given with the values); 360,000 compounds, 3.1% hits; in the data active means fluorescence intensity above about 16000; inconclusive means no clear call, values can overlap the other calls
BoNT A protease – inhibitors of Botulinum neurotoxin A light chain protease; 360,000 compounds, 0.17% hits; multiplex microsphere protease substrate cleavage, flow cytometry; inhibition, % at 10 µM
BoNT F protease – inhibitors of Botulinum neurotoxin F light chain protease | 360,000 compounds, 0.22% hits | Multiplex microsphere protease cleavage assay, flow cytometry | AID 588497 | inhibition, % at 10 µM; in the data active means inhibition above about 35%, passing the limit was not always enough; inconclusive means no clear call, values can overlap the other calls
Anthrax LF inh2 – anthrax lethal factor protease inhibition | P15917 | multiplex microsphere protease cleavage assay, LF | inhibition, % at 10 µM | 360,000 compounds, 0.12% hits
A number is an active result; - = inactive; ? = inconclusive; . = no result shown. Unless noted, no stated cut-off is given here; in the data, active means inhibition above about 30%; inconclusive means no clear call, values can overlap the other calls; inactive means below that.

SMILES	PfHsp40 yeast	MazF activator	Autofluor counter	BoNT A protease	BoNT F protease	Anthrax LF inh2
O=C(c1cc(-c2cccs2)on1)N1CCc2ccccc2C1	-	-	22720	-	-	-
CCCCOc1ccc(/C(O)=C(\C#N)c2nc3ccccc3[nH]2)cc1	-	-	-	-	42	-
O=C(Cc1cccs1)NCc1ccccc1Br	-	-	-	-	-	-
CC(=O)CC(=O)Nc1ccc(Nc2ccccc2)cc1	-	-	-	-	-	-
COc1ccc(/C=N/Nc2ccc([N+](=O)[O-])cc2)cc1Cn1cc([N+](=O)[O-])cn1	-	-	-	-	-	-
CCOc1ccc(N(CCC#N)S(=O)(=O)c2ccc(OC)cc2)cc1	-	-	20566	-	-	-
N/C(CN1CCCC1=O)=N\O	-	-	24371	-	-	-
COC(=O)c1cnc(NNC(=O)c2ccc([N+](=O)[O-])cc2)nc1C(F)(F)F	63	-	-	-	-	-
CC(OC(=O)Cn1[nH]c(=O)c2ccccc2c1=O)C(=O)Nc1ccc(F)cc1Cl (stereo unspecified)	-	-	?	-	-	-
CN(C)c1cccc(C(=O)Nc2ccc(S(=O)(=O)Nc3nccs3)cc2)c1	-	-	-	-	-	-
CC(=O)Oc1ccc2c(=O)c(-c3nc4ccccc4s3)coc2c1	-	-	-	-	-	-
CCC(C)NCCOCCOc1ccc(Cl)cc1Br (stereo unspecified)	-	-	-	-	35	-
CCNc1ccc(Br)cc(C(=O)/C=C/c2ccc3c(c2)OCO3)c1=O	37	-	-	-	-	-
O=C(CNc1ccccc1F)Nc1cccc2ccccc12	-	-	-	-	-	-
O=C(c1ccc(Cl)c(S(=O)(=O)NCc2ccccc2)c1)N1CCN(c2ccccn2)CC1	-	-	18872	-	-	-
COc1ccc(-c2ccc([C@H]3[C@@H]4C=CCC[C@@]4(C)C(=O)N3Cc3ccccc3)c(F)c2)cc1OC	-	-	-	-	-	-
Nc1c(C(=O)O)sc2nc3c(cc12)CCCC3	.	-	-	-	-	?
O=C(N=C1SC2CS(=O)(=O)CC2N1Cc1ccccc1)C1CCCCC1 (stereo unspecified)	-	-	-	-	-	-
O=C(Cc1csc(N2CCOCC2)n1)N/N=C/c1cccc(O)c1	-	-	-	-	-	-
O=C(NC(Cc1ccccc1)C(=O)O)c1ccc(S(=O)(=O)N2CCOCC2)cc1 (stereo unspecified)	-	-	19429	-	-	-
Cc1cccc(C)c1-n1nnnc1C1(C)CCC(=O)N1Cc1cccs1 (stereo unspecified)	.	.	-	-	-	-
CCc1c(C)sc(NC(=O)c2ccoc2C)c1C(N)=O	-	-	-	-	-	-
O=C(NC(=S)NCCN1CCOCC1)c1ccc(Cl)cc1	-	-	-	-	54.4	-
COc1cc(C(O)c2nc(-c3cccc4cccnc34)cs2)ccc1F (stereo unspecified)	.	.	-	-	-	-
O=[N+]([O-])c1cc(C(F)(F)F)cc([N+](=O)[O-])c1Sc1n[nH]c(C(F)(F)F)n1	-	-	.	.	.	.
SMILES	PfHsp40 yeast	MazF activator	Autofluor counter	BoNT A protease	BoNT F protease	Anthrax LF inh2
CCC(=O)Oc1ccc2c(=O)c(-c3ccc4ccccc4n3)c(CC)oc2c1C	-	-	-	-	-	-
CCOc1ccccc1NC(=O)C1C2C=CC(C2)C1C(=O)O (stereo unspecified)	-	-	25672	-	-	-
CC(C)(C)c1ccc(NC(=O)Nc2ccc3ccccc3n2)cc1	-	-	-	-	?	-
CC(C)CCOc1ccc(C(=O)NCCC(=O)N2CCOCC2)cc1	-	-	21240	-	-	-
Cc1ccnc(-n2c(C)cc(C=C3C(=O)N(C)C(=S)N(C)C3=O)c2C)c1	-	-	-	32	-	-
COc1ccc(S(=O)(=O)n2nc(-c3cc(OC)c(OC)c(OC)c3)cc2N)cc1OC	-	-	-	-	-	-
O=C(N/N=C/c1cccnc1)c1ccc(NC(=O)C(c2ccccc2)c2ccccc2)cc1	-	61	-	-	-	-
COc1ccc(NC(=O)CCC(=O)OC(C(=O)c2ccccc2)c2ccccc2)cc1 (stereo unspecified)	-	-	20295	-	-	-
Cn1c(C(=O)NCc2cccnc2)cc2sc(Cl)cc21	-	-	20564	-	-	-
COc1ccc(C(=O)COC(=O)c2c(-c3ccccc3)noc2C)c(OC)c1	-	67.5	-	-	-	-
Cc1c(C(=O)N2CCN(C)CC2)oc2c1C(=O)CC(C)(C)C2	-	-	21465	-	-	-
CC1CCN(S(=O)(=O)c2ccc3c(c2)c(=O)c(C(=O)NC2CCCC2)cn3C)CC1	-	-	20721	?	-	-
Cn1c2c(c(=O)n(C)c1=O)CN(CCCN1CCOCC1)CN2	-	-	16352	-	-	-
O=C(OCCCN1CCCCC1)c1ccc(O)cc1	-	-	-	-	-	-
CC(=O)Nc1cccc(NC(=O)CCCC(=O)O)c1	-	-	18707	?	-	-
CCc1nc(SCc2cc(Cl)ccc2OC)n[nH]1	-	-	17236	-	-	-
COc1ccc(-c2cc3ccccc3[nH]2)cc1	-	-	-	-	-	-
Cc1ccccc1-c1nc(CN2CCC(C(=O)NCc3ccco3)CC2)c(C)o1	-	-	21224	-	-	-
Cc1ccc(-c2nnn(CC(=O)Nc3ccccc3N3CCOCC3)n2)cc1	-	-	-	-	-	-
O=C1c2ccccc2C(=O)N1CCCn1ccnc1	-	-	-	-	?	-
COc1ccc(CCNC(=O)c2cc(C(C)C)on2)cc1OC	-	-	-	-	-	-
CCc1ccc(N2CC(C(=O)OCC(=O)Nc3ccc(C(C)=O)cc3)CC2=O)cc1 (stereo unspecified)	-	-	-	-	-	-
Cc1ccccc1NS(=O)(=O)c1cc(C(=O)N2CCc3ccccc3C2)ccc1C	-	-	25113	?	-	-
CCOCCc1nnc(NC(=O)Cc2ccc(Br)cc2)s1	-	-	23584	-	-	-
CCCN(CCC)C(=O)COc1cc(=O)n(CC)c2ccccc12	-	-	-	-	-	-
SMILES	PfHsp40 yeast	MazF activator	Autofluor counter	BoNT A protease	BoNT F protease	Anthrax LF inh2
Cc1ccc(C(=O)/C=C/c2ccc(-c3ccc(C)cc3)o2)cc1	-	-	-	41	-	-
NS(=O)(=O)c1cc2c(cc1Cl)NC(Cc1ccccc1)NS2(=O)=O (stereo unspecified)	-	-	-	-	-	-
Cc1nnc2c3ccccc3c(-c3ccccc3)nn12	-	-	-	-	-	-
O=C(Cn1nnc(-c2ccc(CN3CCOCC3)cc2)n1)N1CCCc2ccccc21	-	-	22876	-	-	-
COCCNc1nc2c(c(=O)n(Cc3cccc(Cl)c3)c(=O)n2C)n1C	-	-	-	-	-	-
CNc1sc(C(=O)c2ccc(F)cc2)c(N)c1-c1nc2ccccc2s1	-	-	18218	-	-	-
Cn1c(=O)oc2cc(S(=O)(=O)NCCN3CCCCCC3)ccc21	-	-	21921	?	-	-
